Choline anaer gr = choline-fed anaerobic bacterial growth inhibition; Gram-negative bacterium anaerobic choline minimal medium, absorbance growth; stronger effect = lower value; calls only; 0.2% of 55,000 active; AID 1963822; call rule not given here
The depositor's hits bear a star; i = inactive; + = active, no number; ! = not confirmed by another sample. Only a selection was taken, and hits are over-represented in it overall.

SMILES | Choline anaer gr
C=CCn1c(=O)c(=O)n(Cc2ccc(C(=O)NC(C)CCc3ccccc3)cc2)c2ccccc21 (configuration not stated) | i
O=C(Nc1cnn(-c2ncc(N3CCCC3)cn2)c1)C1CCC1 | +
CCCN1CCN(C(=O)c2cc3sc(C)c(CN4CCCCC4)c3[nH]2)CC1 | i
CC[N+](CC)(CC)CCOc1ccc(/C=C/c2ccccc2)cc1 | +!
N#CCSc1n[nH]c(=O)c2cc(-c3ccco3)nn12 | i
COc1ccc(NC(=O)Nc2c(-c3cccnc3)[nH]c3ccccc23)cc1 | i
CCc1cc(Cl)c(OC)c(C(=O)NCC2CCCN2CC)c1O (configuration not stated) | i
CCn1c(CN(c2ccc(F)cc2)S(C)(=O)=O)nnc1SCC(=O)c1ccc(Cl)cc1 | i
CC(C)c1cc(C2CCCN2S(=O)(=O)c2ccc(Cl)cc2)no1 (configuration not stated) | i
CC1CN(CC(=O)N2CCC(C(N)=O)CC2)c2ccccc2S1 (configuration not stated) | i
Cc1nc(CN2C(=O)COc3ccc(S(=O)(=O)N4CCCCC4)cc32)no1 | i
COC1C=CO[C@@]2(C)Oc3c(C)c(O)c4c(O)c(c5c(c4c3C2=O)NC2(CCN(CC(C)C)CC2)N=5)=NC(=O)C(C)=CC=CC(C)C(O)C(C)C(O)C(C)C(OC(C)=O)C1C (some centres not stated) | i
CCc1nc(OCC(=O)Nc2cc(C)cc(C)c2)c2ccccc2n1 | i
O=C(Nc1ccc(Cl)cc1)N1CC=C(c2c[nH]c3ccccc23)CC1 | i
CCOc1ccccc1CN1CCCC1c1cc(C(C)C)on1 (configuration not stated) | i
O=C(NCCc1c[nH]c2ccccc12)c1ccc(N2C(=O)CCS2(=O)=O)cc1 | i
CN(C)CCC=C1c2ccccc2Sc2ccc(Cl)cc21 | +
CCn1c(=O)c2c(C(=O)NCCCN3CCCC3=O)cc(=O)n(CC)c2n(C)c1=O | i
O=C(NCCCN1CCCC1=O)C1CCN(c2cncnc2N2CCCCC2)CC1 | i
Cc1ccc(C(=O)N2CCc3ccc(NC(=O)NCCc4ccccc4)cc32)cc1 | i
O=C(Nc1ccccc1C(=O)c1ccccc1)c1cnn(-c2ccc(Br)cc2)c1 | i
Cc1cccc(NC(=NCc2ccncc2)NC(=O)c2ccc3c(c2)OCO3)c1 | +
CN(CCNc1ncnc2onc(-c3cccc(Cl)c3)c12)C1CCCCC1 | +
CN1CCCC1CCOC(C)(c1ccccc1)c1ccc(Cl)cc1 (configuration not stated) | +
CCNc1nc(N2CCN(C3CCCCC3)CC2)nc2c1cnn2C | i
SMILES | Choline anaer gr
Cc1nc2sccn2c(=O)c1NC(=O)Cc1ccc(Cl)cc1 | i
Cc1ccccc1C(=O)Nc1noc2ccccc12 | i
O=c1ccn(-c2ccccc2)nc1-c1nc(-c2ccc3c(c2)OCO3)no1 | i
CN1CCN(S(=O)(=O)c2cc(-c3ccc(=O)[nH]n3)ccc2Cl)CC1 | i
COC1C=CO[C@@]2(C)Oc3c(C)c(O)c4c(O)c(c5c(nc6cc(C)ccn65)c4c3C2=O)NC(=O)C(C)=CC=CC(C)C(O)C(C)C(O)C(C)C(OC(C)=O)C1C (some centres not stated) | i
CC1CCCN(c2ccc(NC(=O)C3CCC3)c(C(=O)O)c2)C1 (configuration not stated) | i
Cc1ccc(-c2noc3ncnc(NCCN(C)C4CCCCC4)c23)cc1 | i
CCc1ccc(NC(=O)c2ccc(CN3CCN(Cc4ccccc4)C3=O)cc2)cc1 | i
Cc1cc(N2CCCC2)nc(N2CCN(S(=O)(=O)c3ccc(Br)cc3)CC2)n1 | +
CCOC(=O)c1ccccc1NC(=O)Cn1c(=O)c(CNc2ccc(C)cc2)cc2ccc(OC)cc21 | i
O=C1CC(c2cccc(Br)c2)c2cnn(-c3nc4ccccc4s3)c2N1 (configuration not stated) | i
Cc1ccc(Nc2nc(C)cc(=O)[nH]2)cc1 | i
CCn1c(=O)c(-c2noc(C(=O)NCC3CCCO3)n2)nn(-c2ccccc2)c1=O (configuration not stated) | i
CCCCCCC/C=C\CCCCCCCCC(=O)O | i
CN1CCN(CCNC(=O)c2cc3n(n2)CCCC3)CC1 | i
CCCc1noc(-c2cc(S(=O)(=O)N3CCOCC3)ccc2OC)n1 | i
CC(C)(C)c1csc(-c2csc(S(=O)(=O)Nc3ccc(F)c(Cl)c3)c2)n1 | i
CCCCC/C=C\C/C=C\C/C=C\CCCCC(=O)O | +
CCCCC[C@H](O)/C=C/[C@@H]1[C@@H](C/C=C/CCCC(=O)O)[C@H](O)C[C@H]1O | i
COc1ccc2c(c1)CC(NS(=O)(=O)c1cccc(Cl)c1)CO2 (configuration not stated) | i
O=C(COc1ccc(-c2cnc3ccccc3n2)cc1)Nc1cc(F)ccc1F | i
CN1CCN(CCc2ccc(Cl)c(Cl)c2)CC1 | +
O=C(CCC1=NS(=O)(=O)c2ccccc2N1)NCc1ccc(F)cc1 | i
Cc1cc(C)cc(NC(=O)CC2(CC3=NS(=O)(=O)c4ccccc4N3)CCCC2)c1 | i
Cn1cc(C2=C(c3cn(CCCSC(=N)N)c4ccccc34)C(=O)NC2=O)c2ccccc21 | i
SMILES | Choline anaer gr
CSc1ccc2c(c1)N(CCC1CCCCN1C)c1ccccc1S2 (configuration not stated) | i
O=C(NCC(c1ccco1)N1CCCC1)c1ccc(Br)o1 (configuration not stated) | i
COC(=O)c1sc2cccc(Cl)c2c1NC(=O)CS(=O)(=O)c1ccc(Cl)cc1 | i
CC1CCCN(c2ccc(NC(=O)c3ccccc3Cl)c(C(=O)O)c2)C1 (configuration not stated) | +
CCN(C(=O)c1c(C)oc2ncnc(N3CCCCC3)c12)c1cc(C)ccc1C | +
CCc1ccc(NCc2cc3ccc(OC)cc3n(CC(=O)Nc3ccc4c(c3)OCO4)c2=O)cc1 | +
CC(C)Cn1c(=O)c2sccc2n2c(CCC(=O)N3CCN(c4ccccn4)CC3)nnc12 | i
CCOc1ccc(N(Cc2nc3nc(C)cc(=O)n3[nH]2)S(C)(=O)=O)cc1 | i
COc1ccc(C(=O)NC(=NCc2ccncc2)Nc2ccccc2)cc1OC | i
CCCCC/C=C\C/C=C\CCCCCCCC(N)=O | i
Cc1ccc(NC(=O)CCCC2=NS(=O)(=O)c3ccccc3N2)cc1F | +
O=C(CCn1c(=O)sc2cc(S(=O)(=O)N3CCc4ccccc4C3)ccc21)N1CCCC1 | i
Cc1ccc(-c2nc(C3CCN(S(=O)(=O)c4cc(C)c(C)cc4C)CC3)no2)cc1 | i
O=C(NCc1ccccn1)c1cccn1-c1nnc(N2CCOCC2)s1 | i
COc1ccc(C)cc1NC(=O)CCc1nc(CSc2nc3ccccc3s2)no1 | i
Cc1sc2cc(C(=O)N3CCC(N4CCCCC4)CC3)[nH]c2c1CN1CCCCC1 | +
CC(C)(C)c1ccc(S(=O)(=O)Nc2ccc(-c3nnc(-c4ccccc4)o3)cc2)cc1 | i
Cc1ccc(-c2noc(-c3cccnc3NCc3cccnc3)n2)cc1 | i
Nc1nc(Cl)nc2c1ncn2[C@@H]1O[C@H](CO)[C@@H](O)[C@@H]1F | +!
CCc1ccc(NC(=O)N(C)CCc2noc(-c3ccc(C)cc3)n2)cc1 | i

High-throughput results (PubChem BioAssay)
